Reference: the supplement of paper PMC11060735
Values joined by “and” are separate entries in the source; they are usually repeats but may differ in a detail not shown here. Equal entries are not always repeated. Structures can show the parent of a compound that is named as a salt. ± gives the standard deviation of the averaged measurements. In all, about 1,800 compounds were measured (“GFP- (p16Ink4a-) cell count relative to negative-control wells”: median about 0.99, lowest 2% from about 0.5 on). Many of the other results were omitted from the sample, so the lowest values are more common in it than they were.

tested on: mouse p16Ink4a+/- lung fibroblasts (INKBRITE, bleomycin-injured); test: GFP- (p16Ink4a-) cell count relative to negative-control wells (fold of vehicle); higher = more p16Ink4a- cells surviving; conditions: 1 µM; 3 days

Structure (SMILES) | GFP-
Cc1cc(C)c2c(c1)[C@@H](N(Cc1cc(C(F)(F)F)cc(C(F)(F)F)c1)c1nnn(C)n1)CCCN2C[C@H]1CC[C@H](C(=O)O)CC1 [Evacetrapib] | 0.993
Cc1ccc(NC(=O)C2(c3ccc4c(c3)OC(F)(F)O4)CC2)nc1-c1cccc(C(=O)O)c1 [Lumacaftor] | 0.94
Nc1ncn([C@@H]2O[C@H](CO)[C@@H](O)[C@H]2O)c(=O)n1 [5-azacytidine, Azacitidine] | 0.758 ± 0.04
CS(=O)(=O)N1CCN(Cc2cc3nc(-c4cccc5[nH]ncc45)nc(N4CCOCC4)c3s2)CC1 | 0.676
Cc1cccc(C)c1OCC(=O)N[C@@H](Cc1ccccc1)[C@@H](O)C[C@H](Cc1ccccc1)NC(=O)[C@H](C(C)C)N1CCCNC1=O [Lopinavir] | 0.947
Cn1c(=O)n(-c2ccc(C(C)(C)C#N)cc2)c2c3cc(-c4cnc5ccccc5c4)ccc3ncc21 [Dactolisib] | 0.74
C=C1/C(=C\C=C2/CCC[C@]3(C)[C@@H]([C@H](C)CCCC(C)(C)O)CC[C@@H]23)C[C@@H](O)C[C@@H]1O [Calcitriol, DN-101] | 1.39
CCOc1ccc2ccccc2c1C(=O)N[C@@H]1C(=O)N2[C@@H]1SC(C)(C)[C@@H]2C(=O)O [Nafcillin Sodium] | 0.94
Cc1[nH]c(/C=C2\C(=O)Nc3ccc(S(=O)(=O)Cc4c(Cl)cccc4Cl)cc32)c(C)c1C(=O)N1CCC[C@@H]1CN1CCCC1 | 0.404
CNCC[C@@H](Oc1ccccc1C)c1ccccc1 [Atomoxetine] | 1.04
COC(=O)[C@H]1[C@H]2C[C@@H]3c4[nH]c5cc(OC)ccc5c4CCN3C[C@H]2C[C@@H](OC(=O)c2cc(OC)c(OC)c(OC)c2)[C@@H]1OC [Reserpine] | 0.806
C/C(=N\NC(=S)N1CCC1)c1ccccn1 | 0.4
Cc1ccc([N+](=O)[O-])cc1S(=O)(=O)N(C)/N=C/c1cnc2ccc(Br)cn12 | 0.385
C[C@@H]1O[C@@H](O[C@H]2[C@H](Oc3cc(O)c4c(c3)O[C@H](c3ccc(O)cc3)CC4=O)O[C@H](CO)[C@@H](O)[C@@H]2O)[C@H](O)[C@H](O)[C@H]1O [Naringin] | 1.1
Cc1ccc(F)c(NC(=O)Nc2ccc(-c3cccc4[nH]nc(N)c34)cc2)c1 [Linifanib] | 0.965
O=C1C(Cl)=C(N2CCOCC2)C(=O)N1c1ccc(Cl)c(Cl)c1 | 1.05
COCCO/C(O)=C1\C(C)=NC(C)=C(C(=O)OC(C)C)C1c1cccc([N+](=O)[O-])c1 (stereo not drawn) [Nimodipine] | 1.06
Cc1c[nH]c(-c2cnc(NCCNc3ccc(C#N)cn3)nc2-c2ccc(Cl)cc2Cl)n1 | 1.14
CCN(CC)CCCCNc1ncc2cc(-c3cc(OC)cc(OC)c3)c(NC(=O)NC(C)(C)C)nc2n1 | 0.935
Cc1ccc(Nc2nccc(N(C)c3ccc4c(C)n(C)nc4c3)n2)cc1S(N)(=O)=O [Pazopanib] | 0.999 and 1.07
CC1(C)SC2C(NC(=O)[C@H](NC(=O)N3CCNC3=O)c3ccccc3)C(=O)N2C1C(=O)O (stereo partly drawn) [Azlocillin sodium salt] | 0.956
CCOC(=O)[C@H](CCc1ccccc1)N[C@H]1CCc2ccccc2N(CC(=O)O)C1=O [Benazepril] | 1.01
CC(C)N(CCCNC(=O)Nc1ccc(C(C)(C)C)cc1)C[C@H]1O[C@@H](n2cc(Br)c3c(N)ncnc32)[C@H](O)[C@@H]1O | 1.01 ± 0.042
Nc1cc(C(F)(F)F)c(-c2cc(N3CCOCC3)nc(N3CCOCC3)n2)cn1 [Buparlisib] | 0.719
COc1ccc(CNc2nc(N3CCC[C@H]3CO)ncc2C(=O)NCc2ncccn2)cc1Cl [Avanafil] | 1.06

Structure (SMILES) | GFP-
C[C@]12CC[C@@H]3c4ccc(O)cc4C[C@@H](CCCCCCCCCS(=O)CCCC(F)(F)C(F)(F)F)[C@H]3[C@@H]1CC[C@@H]2O (stereo partly drawn) [Fulvestrant] | 1.15
N#Cc1ccc2[nH]cc(CCCCN3CCN(c4ccc5oc(C(N)=O)cc5c4)CC3)c2c1 [Vilazodone] | 1.07
CC(C)c1nc(CN(C)C(=O)N[C@@H](CCN2CCOCC2)C(=O)N[C@H](CC[C@H](Cc2ccccc2)NC(=O)OCc2cncs2)Cc2ccccc2)cs1 [Cobicistat] | 1.04
CCO/C(O)=C1\C(C)=NC(C)=C(C(=O)OC)C1c1cccc([N+](=O)[O-])c1 (stereo not drawn) [Nitrendipine] | 1.18
CC(=O)SCC(Cc1ccccc1)C(=O)NCC(=O)OCc1ccccc1 (stereo not drawn) [Racecadotril] | 0.972
Cn1nc(C(C)(C)C)cc1C(=O)N[C@@H](Cc1cccc(Cl)c1)C(=O)NCC#N [Cathepsin Inhibitor 1] | 1.01
COc1ccc(C(C)=O)c(O)c1 [Paeonol] | 1.18
Cc1ccnc2c1NC(=O)c1cccnc1N2C1CC1 [Nevirapine] | 1.06
CC1CNc2c(cccc2S(=O)(=O)N[C@@H](CCCN=C(N)N)C(=O)N2CC[C@@H](C)C[C@@H]2C(=O)O)C1 (stereo partly drawn) [Argatroban] | 1.09
Cc1ccc(S(=O)(=O)c2ccc([N+](=O)[O-])o2)cc1 | 0.415
COC(=O)[C@]12CCC(C)(C)C[C@@H]1[C@@H]1C(=O)C=C3[C@]4(C)C=C(C#N)C(=O)C(C)(C)[C@@H]4CC[C@@]3(C)[C@]1(C)CC2 [Bardoxolone Methyl] | 0.406
Cc1c(C(=O)NN2CCCCC2)nn(-c2ccc(Cl)cc2Cl)c1-c1ccc(I)cc1 | 1.06
CN(C)c1ccc(C(=C2C=CC(=[N+](C)C)C=C2)c2ccc(N(C)C)cc2)cc1 [Gentian Violet] | 0.494
CCOc1ccn(-c2ccc(F)cc2)c(=O)c1C(=O)Nc1ccc(Oc2ccnc(N)c2Cl)c(F)c1 | 0.736
CC[C@H]1OC(=O)[C@H](C)[C@@H](O[C@H]2C[C@@](C)(OC)[C@@H](O)[C@H](C)O2)[C@H](C)[C@@H](O[C@@H]2O[C@H](C)C[C@H](N(C)C)[C@H]2O)[C@](C)(O)C[C@@H](C)/C(=N/OCOCCOC)[C@H](C)[C@@H](O)[C@]1(C)O [Roxithromycin] | 0.988
COc1cc2nccc(Oc3ccc(NC(=O)Nc4cc(C)on4)c(Cl)c3)c2cc1OC [Tivozanib] | 1.01
CCCC(C)NC(=O)c1ccc(Cl)c(Cl)c1 (stereo not drawn) | 1.14
N[C@H]1C[C@@H]1c1ccc(-c2cccc(O)c2)cc1 | 1.01 ± 0.044
O=C1Nc2ccc(I)cc2/C1=C/c1cc(Br)c(O)c(Br)c1 | 1.02
C[C@]12CC[C@H](O)CC1=CCC1C2CC[C@]2(C)C(n3cnc4ccccc43)=CCC12 (stereo partly drawn) [Galeterone] | 1.11
CCO/C(O)=C1\C(C)=NC(C)=C(C(=O)OC)C1c1cccc(Cl)c1Cl (stereo not drawn) [Felodipine] | 0.531
COc1ccc(-c2ccc3ncc4c(c3c2)n(-c2ccc(N3CCNCC3)c(C(F)(F)F)c2)c(=O)n4C)cn1 | 0.4
CC(C)C[C@@H](C=O)NC(=O)[C@H](CC(C)C)NC(=O)[C@H](CC(C)C)NC(=O)OCc1ccccc1 | 0.302
N=C(N)Nc1ccc(C(=O)Oc2ccc3cc(C(=N)N)ccc3c2)cc1 [Nafamostat] | 1.16
Cn1cc(-c2ccc3ncc(Cc4ccc5ncccc5c4)n3n2)cn1 | 1.01

Structure (SMILES) | GFP-
CC(C)C[C@H](NC(=O)CNC(=O)c1cc(Cl)ccc1Cl)B(O)O [Ixazomib] | 0.394
NCC(=O)Nc1ccc(-n2nc(C(F)(F)F)cc2-c2ccc3c(ccc4ccccc43)c2)cc1 | 1.1
C=CCc1ccc(O)c(-c2cc(CC=C)ccc2O)c1 [Magnolol] | 0.993
Cc1nc(O)c2cc(CN(C)c3ccc(C(=O)N[C@@H](CCC(=O)O)C(=O)O)s3)ccc2n1 [Raltitrexed] | 1.01
CCOC(=O)[C@H]1O[C@@H]1C(=O)N[C@@H](CC(C)C)C(=O)NCCC(C)C [Aloxistatin] | 0.833
Nc1ccc(S(=O)(=O)Nc2ccccn2)cc1 [Sulfapyridine] | 0.965
CC[C@]1(O)C[C@@H]2CN(CCc3c([nH]c4ccccc34)[C@@](C(=O)OC)(c3cc4c(cc3OC)N(C=O)[C@@H]3C45CCN4CC=C[C@](CC)([C@H]45)[C@@H](OC(C)=O)[C@]3(O)C(=O)OC)C2)C1 (stereo partly drawn) [Vincristine] | 0.699
O=C(O)C(O)Cc1ccc(O)c(O)c1 (stereo not drawn) [Sodium Danshensu] | 1.19
CN1CC[C@H](c2c(O)cc(O)c3c(=O)cc(-c4ccccc4Cl)oc23)[C@H](O)C1 [Flavopiridol] | 0.326
O=C(O)c1ccccc1 [Benzoic Acid] | 1.05
CC1=NC(N)=C(C(=O)OC2CN(C(c3ccccc3)c3ccccc3)C2)C(c2cccc([N+](=O)[O-])c2)/C1=C(/O)OC(C)C (stereo not drawn) [Azelnidipine] | 1.11
O=C(NOCC(O)CO)c1cc(Br)c(F)c(F)c1Nc1ccc(I)cc1F (stereo not drawn) | 0.818
Cc1[nH]c(/C=C2\C(=O)Nc3ccc(S(=O)(=O)N(C)c4cccc(Cl)c4)cc32)c(C)c1C(=O)N1CCN(C)CC1 | 0.704
COc1cc2nccc(Oc3ccc(NC(=O)Nc4ccc(F)cc4F)c(F)c3)c2cc1OC | 0.466
Cc1[nH]c2ccccc2c1CCNC(=O)c1cccs1 [N-[2-(2-methyl-1H-indol-3-yl)ethyl]thiophene-2-carboxamide] | 1.11
COc1c2ccoc2cc2oc(=O)ccc12 [Bergapten] | 1.08
CC(=O)O[C@H]1C(=O)[C@@]2(C)C([C@H](OC(=O)c3ccccc3)[C@]3(O)C[C@H](OC(=O)[C@H](O)[C@@H](NC(=O)c4ccccc4)c4ccccc4)C(C)=C1C3(C)C)[C@]1(OC(C)=O)CO[C@@H]1C[C@@H]2O (stereo partly drawn) [Taxol, Paclitaxel] | 0.505
Oc1cc2c(cc1O)[C@@H]1c3ccc(O)c(O)c3OC[C@]1(O)C2 [Hematoxylin] | 0.962
COc1nc(C)cnc1NS(=O)(=O)c1cccnc1-c1ccc(-c2nnco2)cc1 [Zibotentan] | 1.19
C[C@H](CCC(=O)O)[C@H]1CC[C@H]2[C@@H]3C[C@H](O)[C@@H]4C[C@H](O)CC[C@]4(C)[C@H]3CC[C@]12C [Hyodeoxycholic acid (HDCA)] | 0.901
C[C@@H]1CN(c2c(F)c(N)c3c(=O)c(C(=O)O)cn(C4CC4)c3c2F)C[C@H](C)N1 [Sparfloxacin] | 1.02
COc1cccc2c1C(=O)c1c(O)c3c(c(O)c1C2=O)C[C@@](O)(C(C)=O)C[C@@H]3O[C@H]1C[C@H](N)[C@H](O)[C@H](C)O1 [Daunorubicin] | 0.754
Cn1c(=O)cc(N2CCC[C@@H](N)C2)n(Cc2cc(F)ccc2C#N)c1=O [Trelagliptin] | 0.941
